B1: usp_38_diff_out_17_125_220 (protein)
chain: SDEELKKKAEELLKKAEELLKQAEKALEEGAPFEEIEKLLDEAADALGELAKTLRELREKSKDPAQAAKFIKEATEKANELIDRYTELATRAFLRQAEAA
B2: usp_38_diff_out_17_125_216 (protein)
chain: SDEELKEKAEELLKKAEELLKEAEKLLEEGAPAEEVEKKLDEAADALGQLAVTLRELREKSEDKAQAAKFIKELTKKANELIDRYTELATANFQRVADAQ
B3: usp_38_diff_out_17_125_213 (protein)
chain: AEAALIAEIEALLAEATAKVKEAEALLKAGAPTEEVLKALDAARDALGALAVALERLRRESADRAQAAAVIKAATAEADKLIDRLTELETEAFLRQAEEA
B4: usp_38_diff_out_17_26_231 (protein)
chain: SAEAARAKAEALLKELVAETDKALKEIDKLIKEGKFEEAEKLLDETVDKVTEKATEIFELAADDEALLDKANKTIGDIFDKLAARYKELQAARKAAKAAA
B5: usp_38_diff_out_17_26_238 (protein)
chain: EAEERRKEARKLLEELKEKTEKDLEEIRKLIKEGKFEEAEKLLDETIDYVTEKSTEILELAADDDELFAEALAAIDEIFDKLAAAGKELREAKREAREKE
B6: usp_38_diff_out_16_37_208 (protein)
chain: AEAKLAEFAAFMERAIEEARRLAEEARRLAEEGAPVEEIERLLEELRRLLDEVVERTTEVLEEVPEHADEILALYDRAATEIAEAGQEIREELRRRREEE
B7: usp_38_diff_out_17_26_230 (protein)
chain: AAEERRREARELMRELERRTAEALKEIEKLIEEGKLEEAEKKLDELVDEFTELATRLLELAADDDELFEEAVRVIDAAADRIAAAGNLLREAKKKKREEE
B8: usp_38_diff_out_17_26_234 (protein)
chain: SAEEERRRARELLEELRRRTEEALARIRELIAAGRFAEAQALLDATVTEVTATATEIFELAADDDELLDEVNRAVGEIFDRLAAAGRELREARRAAAAAA
B9: usp_38_diff_out_17_125_212 (protein)
chain: MFEELKKKIEELLEEARRLVEEAERALAAGAPTAEVRRLLDQAADALGQLAVELRKLREESKDKAQAAKVIKEATKEANELIDRLTELETRVFLREAEAA
B10: usp_38_diff_out_17_26_239 (protein)
chain: SSEEKRKEAEKLLKEMEEKTEEALKEIDKLIAEGKFAEAQKLLDETIDYVTEKSTEILELASDDDELFEKVMEKIDKISDRLAAAGARLRAARRAARAAA
B11: usp_38_diff_out_17_125_215 (protein)
chain: SDEELKKEIEKKLKEAEELLKEAEKALEAGAPAEEVEKLLDAAADALGQLAVLLRELREKSKDKAQAAKFIKKATEEANKLIDRYTELAERNFLRVAEEQ
B12: usp_38_diff_out_17_130_224 (protein)
chain: SAEEVEALKEYLEAEKKNVESVKEDAKKDFERAKKNPVTLDRVEHALEGNIKYMEETIKEAEKLKKEYPEVKEAADKLIKAAKKAKEEFEKYLKEVKALK
B13: usp_38_diff_out_17_26_237 (protein)
chain: SAEEKRKEAEKLLEELEKYVKETLEKIDKLIEEGKFEEAKKLLDELVTETTKRFTEILELAADDPELMDKALAKYDELSGQIAARYRRLEEARREAEAKA
B14: usp_38_diff_out_17_26_236 (protein)
chain: SAEERREEARRALEELRADTDAALKEIDALIKAGKFEEAQALLDKLVDDFTKRATEILELAADDPELMDEALRAIGEVADKIAAAGSRLRAARKAAREAA
B15: usp_38_diff_out_17_26_240 (protein)
chain: SMEERRKEARKLLEEMEKRVEEDLKKIRELIKEGKFEEAEELLNKTIDYVTETSTKILELAADDDELFDEAMEAIDKISDKLAEAGKELREAKREAREKA
B16: usp_38_diff_out_16_37_211 (protein)
chain: MEEEIEKARKEMEEHLEKALELAERALKLVEEGASEAEIEKAMQEATDALLKAGRAAAELIHLDPSLEDEVVARYDEVATRVAALLREVQEALRARRAAE
B17: usp_38_diff_out_17_125_218 (protein)
chain: SDEELKKEIERLLEEAERLLEEAEKALEEGAPFEEIRKLLDEAADALGQAAVKLRELREKSEDPAQAAKFIKEATERANELIDRYTELATRAFLREAEAA
B18: usp_38_diff_out_16_37_210 (protein)
chain: GEEVLKEFKEFMEKAIEEAKKLAEEAKKLAKEGADIEELKKLKEELEKLIDEAVEKTTEALEKVPEKIEEIFAEFDKFADEAAKAGKEIDKAIKEAKKKK
B19: usp_38_diff_out_17_125_221 (protein)
chain: TDEELKKEIEEALKKAEELLKKAKKLLEEGAPFEEIRAELDKAADALGKLAVLLRELREKSEDKAQAAKFIKEATERANKLIDEYTKLATEAFLREAEAA
B20: usp_38_diff_out_16_37_205 (protein)
chain: GEELLEEFRRFMEEAEREARRLAEEARELAEKGADIEEIERVLEELERLLDEVVERTTEVLEAVPEHADEILAEYDRAATTLAEAGKEIREKLREAKEKE
B21: usp_38_diff_out_17_130_225 (protein)
chain: SADEVEALKEYLEAEKANIEAVAADAERDLARAKRLPVTLPRVRHALEGNIKYMEETIKEAEEIKKKYPEVAAAADALIKAARDAKAKFEAMLAEVDALE
B22: usp_38_diff_out_16_37_207 (protein)
chain: GEEKLKEFKKFMEEAMKKAKKLAEEAKKLAKEGKDKKEIEKLQKELDKLLDEVNEKTTEVLEEVPEKADEILAEYDKAATTIAEAGATIRAELRKARAAE
B23: usp_38_diff_out_17_125_214 (protein)
chain: DFEELVKKIEELLAEAEKLVKEAKKLLEEGAPPAEVRAALDKARDALGALAKALRELRRTSKDKAQAAKVIKEANEKADKLIDELTKLETEVFLREADAA
B24: usp_38_diff_out_16_37_206 (protein)
chain: AEKLLAEFKAFVEEIIERARRLAEEARRLAEEGAPIEEIERVLRELEELLDELVERTTEVLEKVPEHADEILAEYDRAATEIAEAGAEIRKALRERKEKE
B25: usp_38_diff_out_16_37_204 (protein)
chain: GEELLKEYKEFVEKVIKEAKKLAEEAKKLAKAGADLAEIRAIQEKLNELLDELVERTTEVLEKVPEHAEEILEEYDKAATEIAKAGAEIRAELRKAKAAA
B26: usp_38_diff_out_17_130_223 (protein)
chain: SEDEIEALKEYLEAEKKNIKSVAEEAEKDFERAKKHPVTLDRALHALDGVIKYYEETIEEAKKILKEYPEVKEAAEELIKTAEEAKKKAEKLKKELEKLK
B27: usp_38_diff_out_17_26_235 (protein)
chain: SAEEKRKKALELLKELEKETEKELEEIEKLIKEGKFEEAEKKLDELVTKTTEKTTEILELAADDPELVEEVLKSYDKISDKIAEKYKELQEAKKKARAEA
B28: usp_38_diff_out_17_125_217 (protein)
chain: SSEELKEEIEKALKEAEELLKKAKELLEAGAPFEEIMAALDKAADALGKLAVLLRKLREESEDPAQAAKFIKEATKRADELIDEYTKLATEAFQREADAA
B29: usp_38_diff_out_16_37_209 (protein)
chain: AEKVLEEFKKFMEEAIKRAEEIGRRARELEEEGADLEELERLLEELERLLDEAVKRLTEALEKVPEKIEELFAIYDEFADAAARAGAIIREAIRRARERA
B30: usp_38_diff_out_17_130_228 (protein)
chain: MEEEIESLKEYLEAEKKNLESVAKQAEEDYERAKKNPVTLDRVIHGLEGVATYAEDTIKEAKELIKEYPEVKEEAEKLIKVAEEAKKKAEALKKKLEALK
B31: usp_38_diff_out_17_125_219 (protein)
chain: SDADLEAEAKALLAEAKALLKEAEKLLKEGAPFEEIRKKLDAAADKLGQLAVTLQQLRDKSKDKAQAAKFIKEMTAEANKLIDEYTKLATEAFLREAEEA
B32: usp_38_diff_out_17_130_227 (protein)
chain: SAEEIESLKEYLRAEKENLKSVKEEAKKNLERAKKNPVTLDRVSHGLEGVATYAEDTIKEAKELLKKYPEVAEEAKELIKVAEEARKEAKELLKEVEKLK

Biological target: T1, USP38, Q8NB14
T1 chain: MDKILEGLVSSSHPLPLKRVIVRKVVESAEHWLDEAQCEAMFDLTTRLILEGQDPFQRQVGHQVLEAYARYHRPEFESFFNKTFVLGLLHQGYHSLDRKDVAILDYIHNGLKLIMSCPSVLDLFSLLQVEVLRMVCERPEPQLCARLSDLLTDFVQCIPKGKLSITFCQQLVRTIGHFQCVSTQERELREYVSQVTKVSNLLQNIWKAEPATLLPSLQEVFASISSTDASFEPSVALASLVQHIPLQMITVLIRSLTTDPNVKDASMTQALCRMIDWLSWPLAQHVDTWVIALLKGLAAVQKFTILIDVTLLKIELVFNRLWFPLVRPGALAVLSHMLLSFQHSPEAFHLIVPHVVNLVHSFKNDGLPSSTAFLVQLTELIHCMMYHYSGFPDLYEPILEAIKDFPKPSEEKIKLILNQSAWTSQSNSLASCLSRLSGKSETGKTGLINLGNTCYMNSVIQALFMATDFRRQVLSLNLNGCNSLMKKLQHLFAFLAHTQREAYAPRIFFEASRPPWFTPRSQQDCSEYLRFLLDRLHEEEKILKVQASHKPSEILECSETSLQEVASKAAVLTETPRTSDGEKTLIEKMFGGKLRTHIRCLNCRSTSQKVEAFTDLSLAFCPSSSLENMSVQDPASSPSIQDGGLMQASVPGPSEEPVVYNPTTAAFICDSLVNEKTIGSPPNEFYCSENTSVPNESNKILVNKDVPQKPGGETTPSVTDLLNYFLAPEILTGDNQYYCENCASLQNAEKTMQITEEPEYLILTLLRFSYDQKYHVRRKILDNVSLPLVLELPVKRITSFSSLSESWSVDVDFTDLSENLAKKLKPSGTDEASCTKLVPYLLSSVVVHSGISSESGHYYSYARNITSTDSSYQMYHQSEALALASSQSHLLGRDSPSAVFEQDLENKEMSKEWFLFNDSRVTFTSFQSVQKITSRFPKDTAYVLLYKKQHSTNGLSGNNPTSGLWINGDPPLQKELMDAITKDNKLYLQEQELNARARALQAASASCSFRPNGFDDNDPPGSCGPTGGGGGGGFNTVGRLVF
Assay: median log2 fold change of GCK-ALFA target abundance (FLAG IP / Myc IP barcode read proportion) (log2 ratio); each designed protein is fused to an ALFA-tag nanobody in HEK293 cells to bring the named protein to FLAG-tagged glucokinase (GCK); Myc marks an untargeted standard; higher = target protein stabilised (more abundant)
Conditions: target protein: 3xFLAG-MCP-GCK-ALFA reporter; HEK293 landing pad (RPLP)
Method in brief: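 HEK293 landing-pad cells received a recombined binder library fused to the ALFA nanobody and were induced with 2 μg mL^−1 doxycycline, then transfected with a plasmid encoding a FLAG-tagged target and a Myc-tagged standard. Lysates were collected after 48 h for anti-FLAG and anti-Myc immunoprecipitation, and the circular RNA barcodes were reverse transcribed, amplified and sequenced. Target abundance for each binder is the median log2 ratio of FLAG to Myc barcode read proportions. Barcodes had to reach a proportion of at least 10^−7 in both replicates, each binder needed at least 3 barcodes per replicate, a pseudocount of 10^−6 was applied, and the two replicates were pooled.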

Binder | median log2 fold change
B1 | 0.167
B2 | -0.484
B3 | 0.41
B4 | -0.439
B5 | -0.0599
B6 | -0.00395
B7 | -0.167
B8 | -0.0515
B9 | -1.04
B10 | -0.0256
B11 | -0.432
B12 | 0.401
B13 | 0.259
B14 | 0.0259
B15 | 0.0157
B16 | 0.0682

Binder | median log2 fold change
B17 | 0.0443
B18 | -0.522
B19 | -0.359
B20 | -0.436
B21 | 0.15
B22 | 0.0801
B23 | -0.149
B24 | -0.0578
B25 | -0.535
B26 | 0.232
B27 | 0.284
B28 | -0.0349
B29 | 0.0185
B30 | 0.184
B31 | -0.0439
B32 | 0.32
